Of roughly 7,900 targets only a part is listed; those with a hit were picked by preference. About 0.6% of all pairs of compound and target were hits.
Tests used:
Test in all cases: log2 fold change, soluble protein after heating vs DMSO (PISA); higher = thermal stabilisation; K562 cells, 10 uM, 30 min; active = over 0.2 and 3.5 SD of the protein, either way, in both replicates (recomputed)
IRAK-1-4 Inhibitor I = compound: C1COCCN1CCN2C3=CC=CC=C3N=C2NC(=O)C4=CC(=CC=C4)[N+](=O)[O-] [IRAK-1-4 Inhibitor I]
How it was run: (§1)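 K562 cells at 2×10^6 cells/mL were exposed to 10 μM compound for 30 min, then aliquots were heated for 3 min across 48°C-58°C, pooled, and extracted in PBS containing 0.5% NP-40 at 4°C. The supernatant after 21,000xg for 90 min was taken as soluble protein and measured by TMTpro 16plex LC-MS/MS with channel sums equalised. Thermal stability is reported relative to control samples, with values from duplicates. Fold changes are given on a log2 scale.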

ibrutinib = compound: C=CC(=O)N1CCC[C@@H](n2nc(-c3ccc(Oc4ccccc4)cc3)c3c(N)ncnc32)C1 [ibrutinib]
How it was run: as §1

[1] = compound: CC(=O)c1cnc2ccc(-c3cc(Cl)c(O)c(Cl)c3)nc2c1N[C@H]1CC[C@H](CN(C)C)CC1
How it was run: as §1

ralimetinib = compound: CC(C)(C)Cn1c(N)nc2ccc(-c3[nH]c(C(C)(C)C)nc3-c3ccc(F)cc3)nc21 [ralimetinib]
How it was run: as §1

[2] = compound: CC(C)(O)CC(=O)NCCn1ccc2ncnc(Nc3ccc(Oc4cccc(C(F)(F)F)c4)c(Cl)c3)c21
How it was run: as §1

[3] = compound: CC(C)C1=C2N=C(C=C(N2N=C1)NCC3=CC=CC=C3)NCCCCCCN
How it was run: as §1

[4] = compound: CC(C)C[C@@H](C=O)NC(=O)[C@H](CC(C)C)NC(=O)[C@H](CC(C)C)NC(=O)OCc1ccccc1
How it was run: as §1

pinometostat = compound: CC(C)N(C[C@H]1O[C@@H](n2cnc3c(N)ncnc32)[C@H](O)[C@@H]1O)[C@H]1C[C@@H](CCc2nc3cc(C(C)(C)C)ccc3[nH]2)C1 [pinometostat]
How it was run: as §1

[5] = compound: CC1=C(C(CC(=O)N1)C2=CC=C(C=C2)C(F)(F)F)C(=O)NC3=C(C=C4C(=C3)C=NN4)F
How it was run: as §1

[6] = compound: CC1=C(C2=C(C=C1)C(=O)C3=CC=CC=C3N2CCCN)C
How it was run: as §1

[7] = compound: CC1=C(C=C(C=C1)NC(=O)C2=CC(=CC=C2)C(C)(C)C#N)NC3=CC4=C(C=C3)N=CN(C4=O)C
How it was run: as §1

[8] = compound: CC1=C(C=C(C=C1)NC(=O)C2=CC(=CC=C2)N(C)C)NC(=O)C3=CC=C(C=C3)O
How it was run: as §1

[9] = compound: CC1=CC=C(C=C1)SC2=C3C=C(SC3=CN=C2)C(=O)N
How it was run: as §1

[10] = compound: CC1=NC(=CC=C1)C2=C(N=C(N2)C(C)(C)C)C3=CC4=NC=CN=C4C=C3
How it was run: as §1

Nexturastat A = compound: CCCCN(Cc1ccc(C(=O)NO)cc1)C(=O)Nc1ccccc1 [Nexturastat A]
How it was run: as §1

vemurafenib = compound: CCCS(=O)(=O)Nc1ccc(F)c(C(=O)c2c[nH]c3ncc(-c4ccc(Cl)cc4)cc23)c1F [vemurafenib]
How it was run: as §1

[11] = compound: CCCS(=O)(=O)Nc1ccc(F)c(C(=O)c2c[nH]c3ncc(Cl)cc23)c1F
How it was run: as §1

[12] = compound: CCCc1cc(C)[nH]c(=O)c1CNC(=O)c1cc(-c2ccnc(N3CCN(C)CC3)c2)cc2c1cnn2C(C)C
How it was run: as §1

givinostat = compound: CCN(CC)Cc1ccc2cc(COC(=O)Nc3ccc(C(=O)NO)cc3)ccc2c1 [givinostat]
How it was run: as §1

barasertib = compound: CCN(CCCOc1ccc2c(Nc3cc(CC(=O)Nc4cccc(F)c4)[nH]n3)ncnc2c1)CCOP(=O)(O)O [barasertib]
How it was run: as §1

Measured: log2 fold change

MICU2 (UniProt Q8IYU8)
inactive: IRAK-1-4 Inhibitor I -0.039 | ibrutinib -0.001 | [1] -0.026 | ralimetinib -0.05 | [2] -0.12 | [3] -0.292 | [4] 0.128 | pinometostat 0.211 | [5] 0.072 | [6] 0.136 | [7] 0.022 | [8] 0.067 | [9] 0.091 | [10] 0.05 | Nexturastat A 0.198 | vemurafenib 0.053 | [11] 0.183 | [12] 0.042 | givinostat -0.009 | barasertib 0.079

KIF11 (UniProt P52732)
UniProt P52732, sequence (P52732 whole entry, looked up): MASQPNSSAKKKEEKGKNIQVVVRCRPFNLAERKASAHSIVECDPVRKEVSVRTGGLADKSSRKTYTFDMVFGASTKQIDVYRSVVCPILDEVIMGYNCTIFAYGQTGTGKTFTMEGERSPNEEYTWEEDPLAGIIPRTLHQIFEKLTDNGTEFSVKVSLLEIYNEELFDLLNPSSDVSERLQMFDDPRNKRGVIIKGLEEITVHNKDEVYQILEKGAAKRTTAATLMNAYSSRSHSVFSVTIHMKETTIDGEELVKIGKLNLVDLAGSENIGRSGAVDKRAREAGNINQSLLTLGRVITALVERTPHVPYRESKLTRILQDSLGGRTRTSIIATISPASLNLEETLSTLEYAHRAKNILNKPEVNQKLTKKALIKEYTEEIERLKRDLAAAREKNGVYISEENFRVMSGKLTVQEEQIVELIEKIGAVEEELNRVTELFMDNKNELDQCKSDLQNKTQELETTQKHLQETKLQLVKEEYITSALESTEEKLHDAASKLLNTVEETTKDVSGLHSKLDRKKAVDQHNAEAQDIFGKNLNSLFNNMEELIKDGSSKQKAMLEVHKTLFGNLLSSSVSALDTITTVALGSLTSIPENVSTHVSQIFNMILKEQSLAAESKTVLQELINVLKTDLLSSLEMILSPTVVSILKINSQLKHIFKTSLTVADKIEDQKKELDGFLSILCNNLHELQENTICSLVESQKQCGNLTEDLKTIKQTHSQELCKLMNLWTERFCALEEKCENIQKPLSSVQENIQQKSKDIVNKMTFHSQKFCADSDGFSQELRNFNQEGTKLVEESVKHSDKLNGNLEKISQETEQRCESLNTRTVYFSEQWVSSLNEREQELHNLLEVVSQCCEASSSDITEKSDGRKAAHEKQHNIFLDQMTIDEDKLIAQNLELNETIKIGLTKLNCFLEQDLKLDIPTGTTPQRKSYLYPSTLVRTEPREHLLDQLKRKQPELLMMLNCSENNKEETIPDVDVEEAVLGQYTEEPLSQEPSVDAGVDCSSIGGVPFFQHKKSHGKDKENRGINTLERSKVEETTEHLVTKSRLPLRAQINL
inactive: IRAK-1-4 Inhibitor I -0.097 | ibrutinib -0.049 | [1] 0.063 | ralimetinib 0.045 | [2] -0.024 | [3] -0.229 | [4] 0.04 | pinometostat 0.188 | [5] 0.006 | [6] -0.014 | [7] -0.032 | [8] -0.119 | [9] -0.005 | [10] -0.033 | Nexturastat A 0.155 | vemurafenib 0.071 | [11] 0.077 | [12] 0.076 | givinostat 0.09 | barasertib 0.049

IKZF1 (UniProt Q13422)
UniProt Q13422, sequence (Q13422 whole entry, looked up): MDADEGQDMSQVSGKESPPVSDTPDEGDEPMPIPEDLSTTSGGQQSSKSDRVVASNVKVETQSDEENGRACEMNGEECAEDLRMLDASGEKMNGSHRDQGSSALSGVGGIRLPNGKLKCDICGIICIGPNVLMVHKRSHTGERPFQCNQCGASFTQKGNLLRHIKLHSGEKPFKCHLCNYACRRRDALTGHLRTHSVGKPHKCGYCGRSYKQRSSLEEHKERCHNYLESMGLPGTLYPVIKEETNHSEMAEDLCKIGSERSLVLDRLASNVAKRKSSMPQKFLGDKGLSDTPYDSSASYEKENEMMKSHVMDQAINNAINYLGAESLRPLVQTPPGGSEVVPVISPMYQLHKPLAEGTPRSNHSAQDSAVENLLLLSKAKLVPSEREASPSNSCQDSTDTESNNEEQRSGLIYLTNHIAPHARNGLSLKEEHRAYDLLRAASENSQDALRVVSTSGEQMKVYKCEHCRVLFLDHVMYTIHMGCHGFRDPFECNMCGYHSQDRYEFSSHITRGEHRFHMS
inactive: IRAK-1-4 Inhibitor I -0.017 | ibrutinib 0.041 | [1] -0.069 | ralimetinib -0.036 | [2] -0.015 | [3] -0.016 | [4] 0.011 | pinometostat 0.01 | [5] 0.02 | [6] 0.275 | [7] 0.144 | [8] 0.036 | [9] -0.007 | [10] 0.041 | Nexturastat A -0.006 | vemurafenib 0.044 | [11] 0.034 | [12] 0.177 | givinostat -0.018 | barasertib -0.052

MARCKSL1 (UniProt P49006)
UniProt P49006, sequence (P49006 whole entry, looked up): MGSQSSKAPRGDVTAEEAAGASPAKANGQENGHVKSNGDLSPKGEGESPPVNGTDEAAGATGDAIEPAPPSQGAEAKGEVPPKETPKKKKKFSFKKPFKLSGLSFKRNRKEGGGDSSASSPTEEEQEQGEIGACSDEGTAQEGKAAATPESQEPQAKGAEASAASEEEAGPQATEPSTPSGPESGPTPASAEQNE
inactive: IRAK-1-4 Inhibitor I 0.041 | ibrutinib 0 | [1] -0.039 | ralimetinib -0.069 | [2] 0.106 | [3] 0.006 | [4] -0.034 | pinometostat -0.017 | [5] -0.031 | [6] 0.028 | [7] 0.039 | [8] 0.011 | [9] -0.111 | [10] 0.032 | Nexturastat A -0.127 | vemurafenib 0.005 | [11] -0.125 | [12] 0.005 | givinostat 0.041 | barasertib 0.034

LUC7L3 (UniProt O95232)
UniProt O95232, sequence (O95232 whole entry, looked up): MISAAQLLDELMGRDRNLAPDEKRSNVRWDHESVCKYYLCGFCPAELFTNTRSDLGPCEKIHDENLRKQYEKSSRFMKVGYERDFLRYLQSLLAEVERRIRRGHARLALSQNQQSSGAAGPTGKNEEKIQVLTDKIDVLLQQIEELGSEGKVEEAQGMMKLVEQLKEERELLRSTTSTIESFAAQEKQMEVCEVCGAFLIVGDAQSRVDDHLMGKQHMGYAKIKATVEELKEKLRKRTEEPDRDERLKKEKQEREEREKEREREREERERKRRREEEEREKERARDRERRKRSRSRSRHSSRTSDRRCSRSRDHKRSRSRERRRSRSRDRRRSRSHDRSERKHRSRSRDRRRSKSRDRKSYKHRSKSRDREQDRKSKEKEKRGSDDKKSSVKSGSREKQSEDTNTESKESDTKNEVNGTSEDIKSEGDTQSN
active: [1] -0.409
inactive: IRAK-1-4 Inhibitor I -0.123 | ibrutinib -0.037 | ralimetinib -0.024 | [2] 0.024 | [3] -0.04 | [4] 0.007 | pinometostat -0.023 | [5] -0.013 | [6] 0.109 | [7] -0.046 | [8] 0.034 | [9] -0.036 | [10] 0.086 | Nexturastat A -0.008 | vemurafenib 0.024 | [11] 0.013 | [12] -0.009 | givinostat 0.003 | barasertib 0.022

KRAS isoform 2 (UniProt P01116)
UniProt P01116, sequence (P01116 whole entry, looked up): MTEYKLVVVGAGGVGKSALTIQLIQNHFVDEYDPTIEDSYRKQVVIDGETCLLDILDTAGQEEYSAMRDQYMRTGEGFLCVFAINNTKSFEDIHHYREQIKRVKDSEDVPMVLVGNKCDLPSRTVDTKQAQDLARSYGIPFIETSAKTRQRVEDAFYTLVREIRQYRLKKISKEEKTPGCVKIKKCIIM
inactive: IRAK-1-4 Inhibitor I 0.045 | ibrutinib -0.035 | [1] -0.07 | ralimetinib 0.02 | [2] 0.101 | [3] 0.099 | pinometostat 0.014 | [5] 0.001 | [6] 0.072 | [7] -0.034 | [8] 0.046 | [9] -0.023 | [10] -0.026 | Nexturastat A -0.063 | vemurafenib -0.03 | [11] -0.093 | [12] -0.073 | givinostat 0.014 | barasertib 0.003
active: [4] 0.241

MAN2B2 (UniProt Q9Y2E5)
UniProt Q9Y2E5, sequence (Q9Y2E5 whole entry, looked up): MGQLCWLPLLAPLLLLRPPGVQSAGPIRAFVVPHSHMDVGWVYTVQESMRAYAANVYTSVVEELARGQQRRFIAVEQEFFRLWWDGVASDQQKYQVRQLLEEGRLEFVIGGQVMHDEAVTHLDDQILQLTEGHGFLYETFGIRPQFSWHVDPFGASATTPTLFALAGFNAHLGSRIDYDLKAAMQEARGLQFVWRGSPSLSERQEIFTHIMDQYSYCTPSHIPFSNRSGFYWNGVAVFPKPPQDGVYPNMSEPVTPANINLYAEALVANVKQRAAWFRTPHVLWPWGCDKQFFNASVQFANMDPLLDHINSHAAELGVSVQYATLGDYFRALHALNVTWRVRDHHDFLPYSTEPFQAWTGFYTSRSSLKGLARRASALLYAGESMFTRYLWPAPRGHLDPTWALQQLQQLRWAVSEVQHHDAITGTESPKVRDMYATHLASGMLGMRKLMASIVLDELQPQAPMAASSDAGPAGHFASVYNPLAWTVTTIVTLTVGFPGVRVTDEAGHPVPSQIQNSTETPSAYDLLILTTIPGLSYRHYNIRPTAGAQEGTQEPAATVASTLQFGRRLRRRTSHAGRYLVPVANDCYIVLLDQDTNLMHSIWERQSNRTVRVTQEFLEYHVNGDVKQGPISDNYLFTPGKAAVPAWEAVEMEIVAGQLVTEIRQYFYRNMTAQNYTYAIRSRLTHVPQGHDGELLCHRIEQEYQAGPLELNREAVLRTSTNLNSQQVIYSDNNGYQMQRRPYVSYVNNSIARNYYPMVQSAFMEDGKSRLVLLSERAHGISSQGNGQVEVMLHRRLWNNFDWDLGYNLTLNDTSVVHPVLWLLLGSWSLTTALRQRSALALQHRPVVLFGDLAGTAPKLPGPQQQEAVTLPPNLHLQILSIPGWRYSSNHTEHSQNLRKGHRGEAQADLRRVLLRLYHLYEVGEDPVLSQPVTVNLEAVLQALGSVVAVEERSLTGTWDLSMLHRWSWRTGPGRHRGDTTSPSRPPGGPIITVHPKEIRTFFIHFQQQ
inactive: IRAK-1-4 Inhibitor I 0.086 | ibrutinib -0.079 | [1] -0.171 | ralimetinib 0.029 | [2] -0.033 | [3] -0.078 | [4] 0.043 | pinometostat 0.089 | [5] 0.064 | [6] -0.048 | [7] 0.017 | [8] 0.049 | [9] 0.033 | [10] -0.056 | Nexturastat A -0.062 | vemurafenib -0.105 | [11] -0.17 | [12] 0.139 | givinostat 0.014 | barasertib 0.041

LEO1 (UniProt Q8WVC0)
active: [6] -0.394
inactive: IRAK-1-4 Inhibitor I 0.134 | ibrutinib 0.026 | [1] -0.027 | ralimetinib -0.031 | [2] -0.044 | [3] -0.016 | [4] 0.068 | pinometostat 0.019 | [5] 0.019 | [7] -0.086 | [8] -0.113 | [9] 0 | [10] -0.075 | Nexturastat A 0.109 | vemurafenib -0.025 | [11] 0.033 | [12] 0.029 | givinostat 0.118 | barasertib 0.032

IPO7 (UniProt O95373)
inactive: IRAK-1-4 Inhibitor I 0 | ibrutinib -0.063 | [1] -0.021 | ralimetinib 0.032 | [2] -0.153 | [4] -0.069 | pinometostat 0.012 | [5] 0 | [7] 0.004 | [8] -0.007 | [9] 0.035 | [10] 0.035 | Nexturastat A 0.009 | vemurafenib 0.025 | [11] 0.081 | [12] -0.007 | givinostat 0.009 | barasertib 0.047
active: [3] -0.309 | [6] -0.221

MFN1 (UniProt Q8IWA4)
inactive: IRAK-1-4 Inhibitor I 0.057 | ibrutinib -0.009 | [1] -0.047 | ralimetinib -0.027 | [2] -0.043 | [4] 0.078 | pinometostat 0.018 | [5] 0.015 | [6] 0.098 | [7] -0.007 | [8] 0.035 | [9] 0.039 | [10] -0.04 | Nexturastat A -0.032 | vemurafenib -0.061 | [11] -0.021 | [12] -0.19 | givinostat 0.053 | barasertib 0.016
active: [3] -0.607

MAGI1 (UniProt Q96QZ7)
UniProt Q96QZ7, sequence (Q96QZ7 whole entry, looked up): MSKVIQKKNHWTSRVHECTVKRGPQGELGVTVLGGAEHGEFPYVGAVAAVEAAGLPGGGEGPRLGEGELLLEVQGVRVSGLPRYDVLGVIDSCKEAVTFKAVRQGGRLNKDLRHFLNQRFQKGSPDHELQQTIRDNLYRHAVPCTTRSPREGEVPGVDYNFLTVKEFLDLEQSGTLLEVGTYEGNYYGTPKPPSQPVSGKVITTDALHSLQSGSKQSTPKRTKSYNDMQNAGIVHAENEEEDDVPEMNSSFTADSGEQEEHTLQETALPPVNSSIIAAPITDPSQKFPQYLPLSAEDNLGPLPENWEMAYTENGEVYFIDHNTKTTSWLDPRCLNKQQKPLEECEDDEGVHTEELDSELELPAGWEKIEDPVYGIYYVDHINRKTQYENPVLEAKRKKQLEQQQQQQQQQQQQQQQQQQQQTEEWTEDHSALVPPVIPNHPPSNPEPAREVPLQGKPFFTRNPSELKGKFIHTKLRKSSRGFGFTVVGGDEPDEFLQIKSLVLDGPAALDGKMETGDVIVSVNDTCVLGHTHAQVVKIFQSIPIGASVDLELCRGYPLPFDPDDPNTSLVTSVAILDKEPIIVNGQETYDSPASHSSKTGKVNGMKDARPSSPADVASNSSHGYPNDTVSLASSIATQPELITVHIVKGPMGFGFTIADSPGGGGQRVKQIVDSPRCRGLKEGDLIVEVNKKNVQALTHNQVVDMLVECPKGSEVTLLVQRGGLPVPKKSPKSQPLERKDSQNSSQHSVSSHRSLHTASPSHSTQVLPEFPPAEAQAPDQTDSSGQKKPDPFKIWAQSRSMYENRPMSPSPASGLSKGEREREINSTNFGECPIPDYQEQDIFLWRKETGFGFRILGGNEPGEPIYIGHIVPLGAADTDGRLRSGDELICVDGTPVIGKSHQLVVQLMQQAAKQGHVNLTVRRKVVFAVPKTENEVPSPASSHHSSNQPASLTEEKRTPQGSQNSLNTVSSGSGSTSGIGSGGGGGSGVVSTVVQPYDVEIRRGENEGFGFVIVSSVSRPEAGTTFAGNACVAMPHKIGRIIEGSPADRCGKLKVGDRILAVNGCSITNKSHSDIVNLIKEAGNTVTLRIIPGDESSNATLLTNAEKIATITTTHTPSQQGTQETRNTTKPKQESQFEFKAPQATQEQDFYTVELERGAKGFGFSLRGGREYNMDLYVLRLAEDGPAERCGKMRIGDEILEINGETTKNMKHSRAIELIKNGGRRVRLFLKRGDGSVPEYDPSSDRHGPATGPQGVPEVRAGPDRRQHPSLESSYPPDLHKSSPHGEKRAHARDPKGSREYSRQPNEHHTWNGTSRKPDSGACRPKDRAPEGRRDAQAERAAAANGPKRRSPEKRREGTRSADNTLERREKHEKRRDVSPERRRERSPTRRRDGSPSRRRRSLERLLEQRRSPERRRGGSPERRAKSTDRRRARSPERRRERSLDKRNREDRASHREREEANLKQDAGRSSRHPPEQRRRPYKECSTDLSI
inactive: IRAK-1-4 Inhibitor I 0 | ibrutinib 0.057 | [1] -0.071 | ralimetinib 0.014 | [2] 0.032 | [3] -0.009 | [4] 0.01 | pinometostat 0.025 | [5] -0.016 | [6] 0.07 | [7] 0.041 | [8] 0.041 | [9] -0.027 | [10] -0.023 | Nexturastat A 0.074 | vemurafenib 0.018 | [11] -0.009 | [12] -0.026 | givinostat -0.013 | barasertib -0.008

LUZP1 (UniProt Q86V48)
inactive: IRAK-1-4 Inhibitor I -0.136 | ibrutinib -0.074 | [1] 0.275 | ralimetinib 0.08 | [2] 0.114 | [3] 0.019 | [4] 0.139 | pinometostat 0.113 | [5] 0.124 | [6] 0.079 | [7] -0.128 | [8] 0.136 | [9] -0.005 | [10] -0.182 | Nexturastat A 0.184 | vemurafenib 0.05 | [11] -0.091 | [12] -0.029 | givinostat 0.031 | barasertib -0.062

LMBRD2 (UniProt Q68DH5)
inactive: IRAK-1-4 Inhibitor I 0.14 | ibrutinib -0.034 | [1] 0.034 | ralimetinib -0.016 | [2] -0.021 | [4] -0.093 | pinometostat 0.037 | [5] -0.007 | [6] 0.012 | [7] -0.038 | [8] 0.016 | [9] 0.043 | [10] 0 | Nexturastat A 0.019 | vemurafenib -0.052 | [11] -0.03 | [12] 0.038 | givinostat 0.043 | barasertib 0.011
active: [3] -0.244

KDM1A isoform 2 (UniProt O60341)
inactive: IRAK-1-4 Inhibitor I -0.014 | ibrutinib 0.014 | [1] -0.123 | ralimetinib 0.175 | [2] -0.111 | [3] -0.041 | [4] 0.031 | pinometostat 0.046 | [5] 0.012 | [6] -0.05 | [7] -0.029 | [8] 0.058 | [9] 0.01 | [10] 0.002 | Nexturastat A 0.023 | vemurafenib -0.02 | [11] 0.033 | [12] 0.046 | givinostat 0.101 | barasertib 0.013

INTS7 (UniProt Q9NVH2)
inactive: IRAK-1-4 Inhibitor I 0.021 | ibrutinib -0.104 | [1] 0.029 | ralimetinib 0.028 | [2] -0.085 | [3] -0.146 | [4] 0.077 | pinometostat -0.136 | [5] -0.07 | [6] 0.048 | [7] 0.134 | [8] -0.007 | [9] 0.088 | [10] 0.091 | Nexturastat A -0.001 | vemurafenib 0.039 | [11] 0.018 | [12] 0.027 | givinostat 0.242 | barasertib 0.022

MAPK8 isoform 3 (UniProt P45983)
active: [1] 0.936
inactive: IRAK-1-4 Inhibitor I 0.034 | ibrutinib -0.081 | ralimetinib 0.271 | [2] -0.071 | [3] 0.012 | [4] -0.002 | pinometostat 0.05 | [5] -0.02 | [6] -0.1 | [7] -0.038 | [8] -0.026 | [9] -0.015 | [10] -0.012 | Nexturastat A -0.099 | vemurafenib 0.027 | [11] 0.012 | [12] 0.016 | givinostat 0.119 | barasertib 0.056
